From PubChem
Shiga toxin inh = inhibitors of Shiga toxin in Vero cells; Vero cells, Shiga toxin protein synthesis inhibition reporter; inhibition, % at 38.7 µM; 9.2% of 290,000 active; AID 2315; in the data active = inhibition mostly above about 28%, no sharp cut-off; inactive = mostly below about 43%
AMA1-RON2 inh = inhibitors of Plasmodium falciparum AMA1-RON2 interaction; AlphaScreen AMA1-biotinylated RON2 peptide binding; Potency, µM (top dose mostly 58.2 µM), actives largely listed as inhibitors; 0.2% of 360,000 active; active = well fitted inhibition curve with a large enough effect; inconclusive = small, poorly fitted or top-dose-only effect; inactive = no such curve, though single readings can be large or run the other way; also: nearly all actives have a fitted effect of over 45% in size
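AMA1 (3D7) with his tag at 25 nM final met compounds first, then biotinylated RON2 peptide at 25 nM; detection used donor plus acceptor beads, 10 µg/mL apiece, read by AlphaScreen after 30 min at room temperature.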
LASV entry inh = blocks Lassa virus binding to or entry into cells. Lassa virus pseudotype entry inhibition, cell reporter. 1.2% of 300,000 active. AID 540256. Potency, µM (top dose mostly 37.9 µM), usual class: inhibitors; calls by dose curve; tested in HEK293 cells; also: nearly all actives have a fitted effect of over 50% in size
Cycloheximide cs = counter-screen for Shiga toxin inhibitors: cycloheximide protein synthesis inhibition; AID 2314; max response, %; 12% of 300,000 active; cell reporter, cycloheximide protein synthesis inhibition counterscreen; in the data active = max response mostly above about 13%, no sharp cut-off; inactive = mostly below about 14%; also: read at 38.3 µM for the half of the compounds with a filed dose
MARV entry inh = inhibitors of Marburg virus binding or cell entry; Marburg virus pseudotyped entry inhibition, cell reporter; Potency, µM (top dose mostly 37.8 µM), usual class: inhibitors; 1.8% of 300,000 active; AID 540276; calls by dose curve; tested in HEK293 cells
Numbers stand for hits; – = inactive; ? = inconclusive; · = not tested or not shown; [ ] = another dose, or the depositor's remark. The full list was thinned out, with hits kept by preference.

SMILES | Shiga toxin inh | AMA1-RON2 inh | LASV entry inh | Cycloheximide cs | MARV entry inh
COc1cc2c(cc1NC(=O)c1cc(-c3ccccn3)nc3ccccc13)oc1ccccc12 | – | – | – | – | ?
CCCCC(=O)NNC(=S)NC(=O)c1ccc([N+](=O)[O-])cc1 | – | – | · | – | ·
COc1ccccc1NC(=O)c1nc(SCc2ccc(F)cc2)ncc1Cl | · | · | – | · | –
COc1cccc(Nc2ncc(C#N)c(N)n2)c1 | 81.1 | – | – | 38.6 | ?
O=C(Nc1scc(-c2ccccc2)c1C(=O)O)c1ccccc1Cl | – | – | – | – | –
COc1ccc(NC(=S)NC(=O)Cc2ccccc2)cc1 | · | – | · | 24.8 | ·
Oc1ccc(/C(Cc2ccccn2)=N\Nc2ccccc2)c(O)c1 | – | – | ? | – | 8.9µM
CCOc1ccc(CNC(=O)c2cnc3c(C)cccn3c2=O)cc1 | · | · | – | · | ·
O=C1N/C(=C/c2ccc(N3CCOCC3)o2)C(=O)N1c1cccc(Cl)c1 | – | – | – | 22.1 | ?
CCCCn1c(SCC(=O)c2ccc3c(c2)OCCO3)nnc1-c1ccoc1C | – | – | – | – | 11.2µM
COc1cc2c(cc1NC(=O)C(C)N1CCN(S(=O)(=O)c3ccc(C)c(C)c3)CC1)oc1ccccc12 (stereo unspecified) | – | – | – | – | –
O=S(=O)(Nc1ccc(-c2nc3cccnc3s2)cc1)c1cc(F)ccc1F | 67 | – | · | 37 | ·
CCOc1cccc(N2C(=O)/C(=C/c3ccco3)C(=O)NC2=S)c1 | – | ? | · | – | ·
CCN(CC)c1ccc(NC(=O)Nc2ccccc2C(F)(F)F)cc1 | 42 | – | ? | – | –
Cn1nnnc1SCCCNCc1ccccc1OCc1ccc(Cl)cc1 | · | · | – | · | ?
CCN(CC)c1ccc(/C=N/NC(=O)c2cnccn2)cc1 | 108 | – | ? | 42 | ?
O=C(O)c1cccc(NC(=S)N/N=C/c2cccnc2)c1 | – | – | – | 17 | ?
O=c1[nH]c2ccccc2c2cn(-c3ccccc3)nc12 | 61 | – | ? | 18 | ?
O=C(NNc1cccc(Cl)n1)Nc1cccc(Cl)c1 | – | – | – | – | –
O=[N+]([O-])c1ccc(CN2CCN(c3ccc([N+](=O)[O-])cc3)CC2)cc1 | – | ? | ? | – | –
FC(F)(F)c1ccccc1N/N=C/c1cccnc1 | – | – | ? | – | –
c1ccc(-c2nnc(-c3ccccn3)s2)nc1 | 54 | – | ? | 59 | 1.1µM
Cc1nc2nc(C)n(CCN3CCOCC3)c(=O)c2c(-c2cccc([N+](=O)[O-])c2)c1C(=O)CCCCCCCCCCN1CCC(c2ccccc2)(c2ccccc2)CC1 | · | ? | ? | · | 0.501µM
Cc1ccc2nc(N3CCC(C(=O)N4CCC5(CC4)OCCO5)CC3)sc2c1 | 79 | – | – | 40 | 7.9µM
C=C(C)COc1ccc(-c2[nH]ncc2-c2ccccc2OC)c(O)c1 | – | – | ? | – | 7.9µM
SMILES | Shiga toxin inh | AMA1-RON2 inh | LASV entry inh | Cycloheximide cs | MARV entry inh
CCCc1cc(C(=O)Nc2cccc(C(C)=O)c2)no1 | 66.5 | – | · | 31.1 | ·
CC(=O)c1cc2c(ccc3ccccc32)oc1=O | – | – | – | – | –
COc1ccc(C2c3c(n(C)c4ccccc34)C(=O)N2CC(=O)Nc2c(C)cc(C)cc2C)cc1 (stereo unspecified) | · | · | – | · | ·
O=C(COC(=O)Cc1ccccc1F)NNC(=O)c1ccc([N+](=O)[O-])cc1 | · | – | – | · | –
CCc1ccccc1Nc1nn2c(=O)c3ccc(C(=O)NCCCOC(C)C)cc3nc2s1 | · | · | – | · | ·
CC(C)C(C)NC(=O)Cn1cnc2c(oc3ccccc32)c1=O (stereo unspecified) | – | – | – | 17 | ?
O=C(O)c1ccccc1Nc1ccc(OC(F)F)cc1 | 42.5 | – | ? | 34.7 | ?
CCOC(=O)C1(Cc2cccc(OC)c2)CCCN(C(=O)c2cc(C)[nH]n2)C1 (stereo unspecified) | – | – | ? | – | ?
Cc1ccc(C(=O)NC2CCc3ccccc3C2=O)cc1 (stereo unspecified) | 64.8 | – | ? | 30.3 | ?
Cc1cccc(Cn2c(-c3ccc[nH]c3=O)nc3ccccc32)c1 | – | – | · | – | ·
Cc1cnc(NC(=O)CC2OC(=O)c3ccccc32)s1 (stereo unspecified) | · | – | – | · | –
CC(=O)c1ccc(N2CCN(C(=S)Nc3cccc(Cl)c3)CC2)cc1 | – | – | – | – | –
Cc1ccc(O)c(C(=O)c2cnn(-c3ccccc3)c2)c1 | 108 | – | – | 27 | ?
COC(=O)c1ccc(Oc2ccc(C(C)(C)C)cc2)c([N+](=O)[O-])c1 | – | – | – | – | –
Cc1ccnc(NC(=O)/C=C/c2cccs2)c1 | 97.4 | – | ? | 49.9 | ?
CCOC(=O)c1c(NC(=O)c2nc(S(C)(=O)=O)ncc2Cl)sc(C(C)=O)c1C | · | · | – | · | –
CCOc1cc(CNc2ccc(N3CCCC3)cc2)cc(Cl)c1OC | 41 | 20µM | ? | – | –
CCOCCCNC(=O)Cn1nc(C)n2c(cc3cc(C)ccc32)c1=O | · | · | · | · | –
Cc1nc(-c2ccc(S(=O)(=O)N3CCCCCC3)cc2)cs1 | 99.7 | – | – | 21.1 | –
COc1ccc(S(=O)(=O)NC2CC(=O)N(c3cccc(F)c3)C2)cc1OC (stereo unspecified) | · | – | – | · | ?
O=C(C1CCCN(S(=O)(=O)c2cccc3nsnc23)C1)N1CCN(c2ccccc2Cl)CC1 (stereo unspecified) | · | · | ? | · | 3.98µM
COc1ccc(C(C(=O)NCC2CCCO2)N(C(=O)CNC(=O)c2cccs2)c2ccc(C(C)=O)cc2)cc1OC (stereo unspecified) | – | – | – | – | –
O=Cc1ccc(OCc2ccc3c(c2)OCO3)cc1 | · | – | · | 35 | ·
c1ccc(-c2ncc(-c3ccn[nH]3)s2)cc1 | 92.8 | – | ? | 45.8 | ?
O=C(Nc1ccc(Cl)c(Cl)c1)C1=Cc2ccccc2OC1 | 66 | – | ? | 43 | ?
SMILES | Shiga toxin inh | AMA1-RON2 inh | LASV entry inh | Cycloheximide cs | MARV entry inh
CC(C)(C)OC(=O)N1Cc2ccccc2C[C@H]1C(=O)NCC(=O)Nc1ccc2c(c1)OCCO2 | 114 | – | · | 52 | ·
O=c1c2ccccc2nnn1COc1cccc2ccccc12 | 143.2 | – | · | 45.4 | ·
O=C(Nc1ccc2c(c1)OCO2)c1ccc2nc[nH]c2c1 | 68 | – | – | 52 | ?
Cc1ccc(NC(=O)Nc2ccccc2)nc1 | · | – | · | · | ·
O=C(Cc1ccc(-c2ccccc2)cc1)NNC(=S)NCc1ccco1 | 56.0 | – | ? | – | –
FC(F)(F)c1cccc(NC(=S)Nc2cccc(NC(=S)Nc3cccc(C(F)(F)F)c3)n2)c1 | 44 | – | ? | 24 | ?
COc1ccc(O)c(C(=O)c2cnn(C(=O)c3cccc(N(C)C)c3)c2)c1 | · | – | – | · | –
CCOC(=O)c1ccccc1NC(=O)c1sc2ncn(Cc3cccc(F)c3)c(=O)c2c1C | · | · | – | · | ·
Nc1nc(COc2ccccc2)cs1 | – | – | – | – | –
CCC(C)N=Cc1c(NCc2ccco2)nc2c(C)cccn2c1=O (stereo unspecified) | – | – | – | – | –
O=C1N/C(=C\c2ccc(O)cc2)C(O)=C1C=NCc1ccccc1 | – | – | ? | 16 | ?
CCn1ncc(Br)c1C(=O)Nc1cc(C)cc(C)c1 | – | – | – | – | –
CCN(CC(=O)Nc1c(F)cccc1F)C(=O)CNC(=O)c1ccc(Br)o1 | · | – | – | · | –
